Measurements reported in PubChem BioAssay (NCATS).
Results filed as inconclusive are left out. The source made the active and inactive calls. Calls come from the whole dose curve; as a rule, active = well fitted curve in the direction sought with a large enough effect; inconclusive = small, poorly fitted or top-dose-only effect, or another doubt; inactive = no such curve, though single readings can be large; an effect the other way counts as inactive or inconclusive.

Tests used:
HACAT = assay: qHTS assay to identify novel small-molecules to repurpose for Merkel cell carcinoma treatment (AID 1296009); settings: MCC and control cell lines, CellTiter-Glo viability, 72 h; at 44.8 µM (top of the series) unless noted; note: nearly all actives have a fitted effect of over 60% in size
In short: (§1)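 Cell viability, measured as CellTiter-Glo luminescence, was normalized between DMSO and no-cell wells. The cells had been exposed to 8- or 11-point compound dilutions for 72 hr at 37 degree celsius.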

NIH3T3 = assay: as above; settings: MCC and control cell lines, CellTiter-Glo viability, 72 h; at 44.8 µM (top of the series) unless noted
In short: as §1

C33A = assay: Primary qHTS to identify gynecologic anti-cancer compounds using libraries of approved drugs and bioactive compounds (AID 1345084); settings: Gynecologic cancer cell panel viability, ATPlite luminescence, 48 h; series mostly up to 57.5 µM; note: % is set by controls: 0 for no effect and ±100 for the full control effect; nearly all actives have a fitted effect of over 55% in size
In short: (§2)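 Cytotoxicity screen measuring ATP content by luciferase luminescence. Each compound is applied at five concentrations for 48 h at 37 C with 5% CO2.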

CAOV3 = assay: as above; settings: Gynecologic cancer cell panel viability, ATPlite luminescence, 48 h; series mostly up to 57.5 µM
In short: as §2

CASKI = assay: as above; settings: Gynecologic cancer cell panel viability, ATPlite luminescence, 48 h; series mostly up to 57.5 µM
In short: as §2

Es-2 = assay: as above; settings: Gynecologic cancer cell panel viability, ATPlite luminescence, 48 h; series mostly up to 57.5 µM
In short: as §2

HeLa = assay: as above; settings: Gynecologic cancer cell panel viability, ATPlite luminescence, 48 h; series mostly up to 57.5 µM
In short: as §2

Hek293T = assay: as above; settings: Gynecologic cancer cell panel viability, ATPlite luminescence, 48 h, control line for the selectivity index; series mostly up to 57.5 µM
In short: as §2

JEG-3 = assay: as above; settings: Gynecologic cancer cell panel viability, ATPlite luminescence, 48 h; series mostly up to 57.5 µM
In short: as §2

OV90 = assay: as above; settings: Gynecologic cancer cell panel viability, ATPlite luminescence, 48 h; series mostly up to 57.5 µM
In short: as §2

PA-1 = assay: as above; settings: Gynecologic cancer cell panel viability, ATPlite luminescence, 48 h; series mostly up to 57.5 µM
In short: as §2

SKOV3 = assay: as above; settings: Gynecologic cancer cell panel viability, ATPlite luminescence, 48 h; series mostly up to 57.5 µM
In short: as §2

Tov-21-G = assay: as above; settings: Gynecologic cancer cell panel viability, ATPlite luminescence, 48 h; series mostly up to 57.5 µM
In short: as §2

Tov112D = assay: as above; settings: Gynecologic cancer cell panel viability, ATPlite luminescence, 48 h; series mostly up to 57.5 µM
In short: as §2

COc1cc([C@H]2OC[C@](O)(Cc3ccc(O[C@@H]4O[C@H](CO)[C@@H](O)[C@H](O)[C@H]4O)c(OC)c3)[C@@H]2CO)ccc1O
inactive: outcome (HACAT) inactive [at 17.4 µM] | outcome (NIH3T3) inactive [at 17.4 µM] | Potency (C33A) | Potency (CAOV3) | outcome (CASKI) | Potency (Es-2) | Potency (HeLa) | Potency (Hek293T) | Potency (JEG-3) | Potency (OV90) | Potency (PA-1) | Potency (SKOV3) | Potency (Tov-21-G) | Potency (Tov112D)

OC[C@H]1O[C@@H](OCc2ccccc2)[C@H](O[C@@H]2OC[C@@H](O)[C@H](O)[C@H]2O)[C@@H](O)[C@@H]1O
inactive: outcome (HACAT) inactive [at 17.4 µM] | outcome (NIH3T3) inactive [at 17.4 µM] | Potency (C33A) | Potency (CAOV3) | outcome (CASKI) | Potency (Es-2) | Potency (HeLa) | Potency (Hek293T) | Potency (JEG-3) | Potency (OV90) | Potency (PA-1) | Potency (SKOV3) | Potency (Tov-21-G) | Potency (Tov112D)

C=C(C)[C@@H]1CC[C@]2(C(=O)O)CC[C@]3(C)C(CCC4[C@]5(C)C(CC[C@]43C)C(C)(C)[C@@H](O)[C@@H]5C(=O)O)C12 (some centres not stated)
inactive: outcome (HACAT) inactive [at 17.4 µM] | outcome (NIH3T3) inactive [at 17.4 µM] | Potency (C33A) | Potency (CAOV3) | outcome (CASKI) | Potency (Es-2) | Potency (HeLa) | Potency (Hek293T) | Potency (JEG-3) | Potency (OV90) | Potency (PA-1) | Potency (SKOV3) | Potency (Tov-21-G) | Potency (Tov112D)

C=C1CC/C=C(/C(=O)O)CCC2C1CC2(C)C (configuration not stated)
inactive: outcome (HACAT) | outcome (NIH3T3) | Potency (C33A) | Potency (CAOV3) | outcome (CASKI) | Potency (Es-2) | Potency (HeLa) | Potency (Hek293T) | Potency (JEG-3) | Potency (OV90) | Potency (PA-1) | Potency (SKOV3) | Potency (Tov-21-G) | Potency (Tov112D)

CNC(=O)c1ccc2c(c1)CCO[C@H]2CCN1CCN(c2ccc(C(N)=O)cc2)CC1
inactive: outcome (HACAT) | outcome (NIH3T3) | Potency (C33A) | Potency (CAOV3) | outcome (CASKI) | Potency (Es-2) | Potency (HeLa) | Potency (Hek293T) | Potency (JEG-3) | Potency (OV90) | Potency (PA-1) | Potency (SKOV3) | Potency (Tov-21-G) | Potency (Tov112D)

CC(O)C(=O)/C=C/C=C/C(=O)OC1C=C2COC(=O)C2(O)C2(C)CCCC(C)(C)C12 (configuration not stated)
inactive: outcome (HACAT) inactive [at 17.4 µM] | outcome (NIH3T3) inactive [at 17.4 µM] | Potency (C33A) | Potency (CAOV3) | outcome (CASKI) | Potency (Es-2) | Potency (HeLa) | Potency (Hek293T) | Potency (JEG-3) | Potency (OV90) | Potency (PA-1) | Potency (SKOV3) | Potency (Tov-21-G) | Potency (Tov112D)

Nc1ncnc2c1C(=O)N(c1ccc(C3CCC(CC(=O)O)CC3)cc1)CCO2 (configuration not stated)
inactive: outcome (HACAT) | outcome (NIH3T3) | Potency (C33A) | Potency (CAOV3) | outcome (CASKI) | Potency (Es-2) | Potency (HeLa) | Potency (Hek293T) | Potency (JEG-3) | Potency (OV90) | Potency (PA-1) | Potency (SKOV3) | Potency (Tov-21-G) | Potency (Tov112D)

OC[C@@]1(O)CO[C@H](OC[C@H]2O[C@@H](OC(CCCCc3ccc(O)cc3)CCc3ccc(O)cc3)[C@H](O)[C@@H](O)[C@@H]2O)[C@@H]1O (some centres not stated)
inactive: outcome (HACAT) inactive [at 17.4 µM] | outcome (NIH3T3) inactive [at 17.4 µM] | Potency (C33A) | Potency (CAOV3) | outcome (CASKI) | Potency (Es-2) | Potency (HeLa) | Potency (Hek293T) | Potency (JEG-3) | Potency (OV90) | Potency (PA-1) | Potency (SKOV3) | Potency (Tov-21-G) | Potency (Tov112D)

CCc1nnc(NS(=O)(=O)c2ccc(NC(=S)NC(=O)/C=C/c3ccc(F)cc3)cc2)s1
inactive: outcome (HACAT) | outcome (NIH3T3) | Potency (C33A) | Potency (CAOV3) | outcome (CASKI) | Potency (Es-2) | Potency (HeLa) | Potency (Hek293T) | Potency (JEG-3) | Potency (OV90) | Potency (PA-1) | Potency (SKOV3) | Potency (Tov-21-G) | Potency (Tov112D)

CC(C)=CCC[C@](C)(O[C@@H]1O[C@H](CO[C@@H]2OC[C@H](O)[C@H](O)[C@H]2O)[C@@H](O)[C@H](O)[C@H]1O)[C@H]1CC[C@]2(C)[C@@H]1[C@H](O)C[C@@H]1[C@@]3(C)CC[C@H](O[C@@H]4O[C@H](CO)[C@@H](O)[C@H](O)[C@H]4O[C@@H]4O[C@H](CO)[C@@H](O)[C@H](O)[C@H]4O)C(C)(C)[C@@H]3CC[C@]12C
inactive: outcome (HACAT) inactive [at 17.4 µM] | outcome (NIH3T3) inactive [at 17.4 µM] | Potency (C33A) | Potency (CAOV3) | outcome (CASKI) | Potency (Es-2) | Potency (HeLa) | Potency (Hek293T) | Potency (JEG-3) | Potency (OV90) | Potency (PA-1) | Potency (SKOV3) | Potency (Tov-21-G) | Potency (Tov112D)

NC(=O)[C@H](Cc1ccccc1)NC(=O)[C@H](CCCN=C(N)N)NC(=O)C12CC3CC(CC(C3)C1)C2
inactive: outcome (HACAT) inactive [at 9.27 µM] | outcome (NIH3T3) inactive [at 9.27 µM] | activity change, negative = cytotoxicity (C33A) 15.1% [at 11.6 µM] | activity change, negative = cytotoxicity (CAOV3) 15.6% [at 11.6 µM] | activity change, negative = cytotoxicity (CASKI) 5.13% [at 11.6 µM] | activity change, negative = cytotoxicity (Es-2) 7.15% [at 11.6 µM] | activity change, negative = cytotoxicity (HeLa) 9.3% [at 11.6 µM] | activity change, negative = cytotoxicity (Hek293T) 9.9% [at 11.6 µM] | activity change, negative = cytotoxicity (JEG-3) 17.3% [at 11.6 µM] | activity change, negative = cytotoxicity (OV90) -0.378% [at 11.6 µM] | activity change, negative = cytotoxicity (PA-1) 5.55% [at 11.6 µM] | activity change, negative = cytotoxicity (SKOV3) 6.06% [at 11.6 µM] | activity change, negative = cytotoxicity (Tov-21-G) 4.32% [at 11.6 µM] | activity change, negative = cytotoxicity (Tov112D) -1.65% [at 11.6 µM]

CC(=O)c1ccc(O[C@@H]2O[C@H](CO[C@@H]3OC[C@@H](O)[C@H](O)[C@H]3O)[C@@H](O)[C@H](O)[C@H]2O)cc1
inactive: outcome (HACAT) inactive [at 17.4 µM] | outcome (NIH3T3) inactive [at 17.4 µM] | Potency (C33A) | Potency (CAOV3) | outcome (CASKI) | Potency (Es-2) | Potency (HeLa) | Potency (Hek293T) | Potency (JEG-3) | Potency (OV90) | Potency (PA-1) | Potency (SKOV3) | Potency (Tov-21-G) | Potency (Tov112D)

C=C[C@H]1[C@H](O[C@@H]2O[C@H](CO)[C@@H](O)[C@H](OC(=O)/C=C/c3ccc(O)c(OC)c3)[C@H]2O)OC=C2C(=O)OCC[C@]21O
inactive: outcome (HACAT) inactive [at 17.4 µM] | outcome (NIH3T3) inactive [at 17.4 µM] | Potency (C33A) | Potency (CAOV3) | outcome (CASKI) | Potency (Es-2) | Potency (HeLa) | Potency (Hek293T) | Potency (JEG-3) | Potency (OV90) | Potency (PA-1) | Potency (SKOV3) | Potency (Tov-21-G) | Potency (Tov112D)
